FLuc counter: firefly luciferase modulation, counter-screen for miR-21 project; P08659; purified FLuc, Km substrates, luminescence inhibition; Potency, µM (highest dose often 57.5 µM), actives largely listed as inhibitors; hit rate 6.9% among 360,000; also: nearly all actives have a fitted effect of over 55% in size
Target sequence (P08659 whole entry, looked up): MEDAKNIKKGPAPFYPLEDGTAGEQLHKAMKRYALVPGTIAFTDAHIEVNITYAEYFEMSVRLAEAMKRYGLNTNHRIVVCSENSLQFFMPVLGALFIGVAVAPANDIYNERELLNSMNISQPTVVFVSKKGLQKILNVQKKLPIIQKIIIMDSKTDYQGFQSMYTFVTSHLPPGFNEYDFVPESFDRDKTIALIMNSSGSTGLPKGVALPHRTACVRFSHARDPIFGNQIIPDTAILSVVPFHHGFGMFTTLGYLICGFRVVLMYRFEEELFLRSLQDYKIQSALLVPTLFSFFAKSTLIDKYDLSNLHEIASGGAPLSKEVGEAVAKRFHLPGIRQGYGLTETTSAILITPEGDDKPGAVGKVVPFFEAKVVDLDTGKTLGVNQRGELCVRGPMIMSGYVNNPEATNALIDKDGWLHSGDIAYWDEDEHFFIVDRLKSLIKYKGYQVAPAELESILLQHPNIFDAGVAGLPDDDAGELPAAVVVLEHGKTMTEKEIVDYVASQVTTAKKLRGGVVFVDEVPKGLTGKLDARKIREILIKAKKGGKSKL
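Purified P. pyralis luciferase, 10 nM final, with Km-level 10 uM D-luciferin and 10 uM ATP in 50 mM Tris acetate pH 7.5, 10 mM Mg acetate, 0.01% Tween-20, 0.05% BSA; 6-point qHTS titration about 60 µM downward; luminescence read.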
SMN2 splice enh: enhancers of SMN2 splice variant expression | HEK293 SMN2-luciferase splicing reporter, luminescence, 30-36 h | Potency, µM (doses to about 46.1 µM), hits mostly activators | hit rate 2.8% among 210,000 | AID 1458; also: nearly all actives have a fitted effect of over 55% in size
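qHTS luciferase splicing reporter: luminescence rises when SMN2 exon 7 is included in transfected HEK293 cells. Compound exposure lasted 30-36 h at 37C, with 4.5 mM final sodium butyrate as control, followed by a ONE-Glo read.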
NPC1 promoter act: NPC1 promoter activation. Huh7 NPC1 promoter luciferase reporter, 24 h. Potency, µM (series often up to 9.22 µM), most hits filed as activators. hit rate 2.4% among 320,000. AID 485313; also: nearly all actives have a fitted effect of over 60% in size
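Stably transfected Huh7 (NPC1 promoter→luciferase), 1500 cells/well in Opti-MEM + 10% FBS, 2 h settle, then compound 24 h at 37 °C. Luminescence after 10 min with Amplite reagent.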
ELG1 genotoxic: genotoxicity induction in ELG1-luciferase HEK293T cells. hit rate 1.3% among 330,000. HEK293T ELG1-luciferase reporter, luminescence, 16 h. Potency, µM (titrated, usually from 46 µM), most hits filed as activators; also: nearly all actives have a fitted effect of over 60% in size
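DMSO vehicle served as control against compound-treated ELG1-luciferase HEK293T cells; exposure lasted 16 hr at 37 °C and 5% CO2, followed by ONE-Glo luminescence detection after 30 min.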
Rab9 prom act: activators of Rab9 promoter; AID 485297; Potency, µM (top dose mostly 9.22 µM), hits mostly activators; Huh7 Rab9 promoter-luciferase reporter, luminescence, 24 h; hit rate 2.8% among 320,000; also: nearly all actives have a fitted effect of over 60% in size
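Stable Rab9-luc Huh7, 1500 cells/well, 2 h settle; cmpd in DMSO, 24 h, 37 °C/5% CO2; luciferase reagent 10 min RT; luminescence.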
Hits are given with their value; n = inactive; u = inconclusive; x = not tested or not shown; [ ] = dose if it differs, or a comment. Rows were chosen to be rich in hits. Some 7.4% of all compounds tested hit in one or more screens of this group. Calls follow the shape of the dose curve; as a rule, active = well fitted curve in the direction sought with a large enough effect; inconclusive = small, poorly fitted or top-dose-only effect, or another doubt; inactive = no such curve, though single readings can be large; an effect the other way counts as inactive or inconclusive.

SMILES	FLuc counter	SMN2 splice enh	NPC1 promoter act	ELG1 genotoxic	Rab9 prom act
NC(=O)CC[C@H](NC(=O)c1ccc(F)cc1)C(=O)N1CCN(Cc2ccc3c(c2)OCO3)CC1	x	x	x	n	x
O=C(Oc1ccc2ccccc2c1)C1CCC1	24µM	x	n	n	n
O=C(NCCc1c[nH]c2ccccc12)c1cnc2n(c1=O)CCS2	u	u	u	n	4.5µM
Clc1ccc(N/N=C/c2ccncc2)cc1Cl	u	12.6µM	u	u	u
O=C(Nc1ccc(N2CCOCC2)c(Cl)c1)c1ccc(Cl)cc1	17µM	n	n	n	n
CC(=O)N[C@@H]1[C@@H](O)[C@@H]2OC(c3ccccc3)OC[C@H]2O[C@@H]1N=[N+]=[N-] (stereo not given in full)	n	x	n	n	n
Brc1ccc(Nc2nc(-c3cccnc3)cs2)cc1	u	14µM	n	u	n
Cc1cccc(N2C(=O)C(CC(=O)Nc3ccc(F)cc3)N(C3CCCC3)C2=O)c1 (stereo not given)	n	x	x	x	x
COc1ccc(CNC(=O)C2CCN(C(=O)Cc3ccccc3)CC2)cc1	n	x	n	n	n
COc1cccc(/C=N/NC(=O)C(=O)N2CCCC2)c1OC	n	n	n	n	n
O=C(Oc1ccc2ccccc2c1Br)N1CCCCCC1	1.3µM	11µM	0.5µM	u	0.63µM
Cc1cc2nn(-c3ccccc3)nc2cc1NC(=O)c1cccs1	6µM	u	u	u	2µM
CCN(CC)C(=O)c1sc(NC(=O)c2nc3ncccn3n2)c(C(=O)OC)c1C	n	n	x	x	x
Cc1ccc2c(c1)N(CC(=O)NCCc1ccccc1)C(=O)c1cccnc1O2	n	x	n	n	n
COc1cccc(CNS(=O)(=O)c2cnc(N)nc2)c1	n	x	x	x	x
Cc1c(Cl)cccc1NC(=O)CSc1cc(-c2ccccc2)ncn1	n	x	x	x	x
Cc1cc(N/N=C/c2ccc(N(C)C)cc2)nc(NCc2ccccc2)n1	10.7µM	x	n	n	n
COc1ccc(Nc2ccccc2NC(=O)c2ccccc2Br)cc1	n	x	n	n	n
COc1ccc(-c2cc(C(=O)N3CCCCC3)c3ccccc3n2)cc1	5.4µM	x	n	n	n
Cc1ccc(Nc2nc(CSc3nnnn3-c3ccccc3)cs2)cc1	16.9µM	n	x	x	x
COc1ccccc1Nc1nc(-c2sc(N)nc2C)cs1	u	x	n	n	n
COc1ccccc1Nc1nc(N)nc(CN2CC(C)CC(C)C2)n1 (stereo not given)	n	n	n	n	n
N#Cc1nc(-c2ccc(Cl)cc2)oc1NCCc1ccccn1	n	n	u	8.2µM	u
COc1ccc(-c2nnc(SCC(=O)c3cccs3)o2)cc1	2.4µM	n	3.5µM	10µM	2.2µM
CS/C(N)=N/N=C/c1c(O)ccc2ccccc12	3µM	x	n	u	u
SMILES	FLuc counter	SMN2 splice enh	NPC1 promoter act	ELG1 genotoxic	Rab9 prom act
CCCCCCC(=O)N1CCCC(c2nc(-c3cccc(OC)c3)no2)C1 (stereo not given)	n	x	n	n	n
O=C(N/N=C/c1cccc(Oc2ccccc2)c1)c1ccncc1	u	u	n	n	n
Cc1ccc(-n2cc(CN3CCN(Cc4nccn4C)CC3)c(-c3ccc(F)cc3)n2)cc1	u	x	n	n	n
O=C(Oc1ccc2ccc(O)cc2c1)C1CCCCC1	17µM	n	n	n	n
COc1ccc(-c2cc(C(=O)O)c(C)o2)cc1OC	1.7µM	0.63µM	u	u	0.32µM
Cn1nnc(NC(=O)c2cccc(F)c2)n1	n	n	n	n	n
Cc1ccc(NC(=O)CSCC(=O)O)cc1	n	x	n	n	n
Cc1ccc2c(c1)-c1nc(-c3ccc4c(c3)NC(=O)CO4)cc(-c3ccc(Cl)cc3)c1CO2	n	n	x	x	x
CSc1ccccc1OCc1cc(C(=O)NCCC2=CCCCC2)no1	n	x	n	n	n
Cc1ccc(OCCOCCOc2cccc3cccnc23)c(Br)c1	u	n	n	n	n
O=C(O)c1ccc(/C=C/c2ccc3cccc(O)c3n2)cc1	2.4µM	22µM	3.5µM	u	3.5µM
O=C(c1cccc(NS(=O)(=O)c2ccccc2)c1)N1CCCCC1	n	x	n	n	n
Cc1cc(C(=O)Cn2nc(C(=O)O)c3ccccc3c2=O)c(C)n1CC(F)(F)F	3µM	n	n	n	u
CN(C)CCCNc1oc(-c2ccc(Cl)cc2)nc1C#N	n	n	n	n	n

High-throughput results as filed in PubChem BioAssay.
